This note sets out measurements from PubChem BioAssay AID2284419 (EPA ToxCast).

As usually defined, the AC50 is the midpoint of the concentration-response curve, whichever way the signal moves.

Records with an inconclusive call do not appear. Calls of active or inactive are those of the source. Rule for the calls: active = hit-call score of the fitted dose curve at least 0.9, where 1 is the maximum; inconclusive = response in the unintended direction; inactive = score below 0.9.

This test relates to SRY-box transcription factor 2 (SOX2) Protein Expression, Deisenroth Lab, SOX2 (gene 6657). Kind of test: CCTE_Deisenroth_DEVTOX-GLR_Meso_SOX2: CCTE's DevTox GLR-Meso Assay Evaluation of SRY-box transcription factor 2 (SOX2) Protein Expression, Deisenroth Lab. The protocol:
CCTE_Deisenroth_DEVTOX-GLR_Meso assay is a cell-based, multiplex-readout assay that uses RUES2-GLR, a human pluripotent cell line, with measurements taken at 48 hours after chemical dosing in a 384-well microplateCCTE_Deisenroth_DEVTOX-GLR_Meso_SOX2 is 1 of 4 assay components calculated from the CCTE_Deisenroth_DEVTOX-GLR_Meso assay and it measures an the percentage of cells in an ectoderm state. Using a type of inducible fluorescent protein reporter, gain-of-signal activity can be used to understand changes in gene expression with fluorescent microscopy. The percentage of SOX2+ cells are determined by calculating the number of SOX2+ cells divided by the cell count. To generalize the intended target to other relatable targets, this assay component is annotated to the transcription factor intended target family, where the subfamily is SRY-related HMG-box.Data from the assay component CCTE_Deisenroth_DEVTOX-GLR_Meso_SOX2 was analyzed as 1 assay endpoint. The endpoint is the percent SOX2+ cell population minus the 0.2% DMSO control in the CCTE_Deisenroth_DEVTOX-GLR_Meso assay. Furthermore, this assay endpoint can be referred to as a secondary readout, because this assay has produced multiple assay endpoints where this one serves as a measure of ectoderm differentiation.
All assay protocols are aligned to the DevTox GLR-Endo assay workflow. Cells are seeded into 384-well microplates for 24 hours prior to initiating differentiation in defined media for a total duration of 48 hours. A total of two chemical exposures are administered in 24-hour intervals during the 48-hour differentiation period. At the assay termination point, cells are fixed and stained with a fluorescent dye demarcating the nucleus. High-content imaging is used to acquire brightfield and fluorescent channel images across 5 fields per well. Cell identification and mean biomarker fluorescence intensities are calculated with image analysis software to determine the total cell counts for viability assessment and the biomarker expression frequency for each lineage-dependent assay. A typical experimental design tests a 10-point concentration series (1 nM - 200 uM) for 28 compounds in single technical replicate. Assay plate controls include non-differentiated pluripotent cells (baseline control), lineage-specific differentiated cells (differentiation control), and DMSO solvent exposed differentiated cells (solvent control). Experiments typically comprise a minimum of four experimental replicates (n=4).
Turning to `CCN(CC)CCNC(=O)c1c(C)[nH]c(/C=C2\C(=O)Nc3ccc(F)cc32)c1C`, the half-maximal activity concentration (AC50) was 0.194 µM (active).
On the same count and under the same terms, the figure for `CN(Cc1cnc2nc(N)nc(N)c2n1)c1ccc(C(=O)N[C@@H](CCC(=O)O)C(=O)O)cc1` is 0.0688 µM (active).
The same measure, in the same setting: the figure for `CS(=O)(=O)OCCCCOS(C)(=O)=O` is 124 µM (active).
For `Nc1nc2ncc(CNc3ccc(C(=O)N[C@@H](CCC(=O)O)C(=O)O)cc3)nc2c(=O)[nH]1`, the molecule was called inactive.
Take `O=C1CCC(N2C(=O)c3ccccc3C2=O)C(=O)N1` (stereo not given): the outcome was inactive.
Take `CC1=C(/C=C/C(C)=C/C=C/C(C)=C\C(=O)O)C(C)(C)CCC1`: the half-maximal activity concentration (AC50) was 18.8 µM (active).
For `O=C1NS(=O)(=O)c2ccccc21`, the call was inactive.
For the molecule `O=C1NC(=O)C(c2ccccc2)(c2ccccc2)N1`, the concentration at half-maximal activity (AC50) is 180 µM (active).
For `O=c1[nH]cc(F)c(=O)[nH]1`, the concentration at half-maximal activity (AC50) is 19.9 µM (active).
Take `CC1(C)S[C@@H]2[C@H](NC(=O)Cc3ccccc3)C(=O)N2[C@H]1C(=O)O`: the molecule was classed as inactive.
In the case of `CC(C)(c1ccc(O)cc1)c1ccc(O)cc1`, the half-maximal activity concentration (AC50) was 56.6 µM (active).
Turning to `Nc1cccc2c1C(=O)N(C1CCC(=O)NC1=O)C2=O` (stereo not given), the result was inactive.
As for `CC1=C(/C=C/C(C)=C/C=C/C(C)=C/C(=O)O)C(C)(C)CCC1`, the AC50 is 7.53 µM (active).
The same measure, in the same setting: the figure for `CC/C(=C(/CC)c1ccc(O)cc1)c1ccc(O)cc1` is 3.63 µM (active).
Take `CC(=O)Nc1ccc(O)cc1`: the outcome was inactive.
